This is an account of results in PubChem BioAssay AID485364 (National Center for Advancing Translational Sciences (NCATS), 2010).

About 11,000 (3.1%) of roughly 360,000 compounds were called active. Not shown: some 4% with an inconclusive outcome. The call rests on the fitted dose curve; in most records, active means well fitted inhibition curve with a large enough effect; inconclusive means small, poorly fitted or top-dose-only effect; inactive means no such curve, though single readings can be large or run the other way. What follows is part of a selection rich in actives, with near analogues and random picks from the rest. Where a call stands in place of a potency, no number is given.
Potency means the concentration at half of the fitted maximal effect.

The experiment deals with Schistosoma mansoni thioredoxin glutathione reductase (TGR) (UniProt Q962Y6). Briefly: qHTS Assay for the Inhibitors of Schistosoma Mansoni Peroxiredoxins. Further: nearly all actives have a fitted effect of over 60% in size. The conditions noted are these: purified TGR, DTNB reduction, TNB absorbance 405 nm; series mostly up to 114 µM. A digest of the protocol: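 TGR 20 nM + NADPH 100 uM (dispensed conc.), cpd preinc 15 min RT; start with NADPH (500 uM addition) then DTNB (15 mM addition). Kinetic TNB absorbance, 405 nm filter. Four-parameter Hill fit across titration.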
Background: Quantitative high-throughput screening tests each substance at several concentrations.
With `Cc1cccnc1NC(=O)CSc1nnc(COc2ccc(C(C)C)cc2)n1C`, the Potency entry is “inactive”.

For `CCOC(=O)c1sc(NC(=O)/C=C/c2ccc(C(C)C)cc2)c(C(=O)OCC)c1C`, the Potency entry was “inactive”.

As for `Oc1c(C(c2ccccn2)N2CCOCC2)ccc2cccnc12` (stereo unspecified), the Potency was 0.794 µM (active).

Regarding `COc1cc(CN2CCC(n3nccc3NC(=O)CCCc3ccccc3)CC2)ccc1O`, the Potency is 44.7 µM (active).

`CCc1ccc(NC(=O)Cn2c(=O)n(CCC(=O)NCc3ccc4c(c3)OCO4)c(=O)c3ccccc32)cc1`: the Potency result was “inactive”.

As to `CN1C(=O)/C(=C/c2ccco2)SC1=Nc1cccc(C(=O)O)c1`, the Potency is 14.1 µM (active).

With `COc1ccc(C2NC(=O)N(C)C3=C2C(=O)N(c2ccc(C(=O)O)cc2)C3)cc1` (stereo unspecified), the Potency result was “inactive”.

`CSc1ccc(CCNC(=O)c2cnn(-c3ccccc3)c2-n2cccc2)cc1`: the Potency result is “inactive”.

`O=C(O)c1cc(Cl)c(Cl)cc1C(=O)Nc1cccc2ncccc12`: the Potency entry was “inactive”.

In the case of `CCCN(CCC)C(=O)Cn1c(=O)n(-c2ccc(Cl)cc2)c(=O)c2c3c(sc21)CCCCC3`, the Potency entry is “inactive”.

For `CCOC(=O)C1CCCN(C(=O)c2cncc(Br)c2)C1` (stereo unspecified), the Potency entry was “inactive”.

As to `COc1ccccc1N(C(=O)Cn1nnc2ccccc21)C(C(=O)NCc1ccco1)c1ccc(C)o1` (stereo unspecified), the Potency was 44.7 µM (active).

With `Cc1cc(C)cc(NC(=O)CSc2oc(-c3ccccc3)nc2S(=O)(=O)c2ccc(Cl)cc2)c1`, the Potency entry was “inactive”.

As for `COc1ccccc1CNC(=O)c1ccc(CS(=O)c2ccccc2Cl)o1` (stereo unspecified), the Potency entry was “inactive”.

As to `Cc1nnc(N2CCCC(C(=O)NCCN(C)C)C2)c2nn(-c3ccccc3)c(C)c12` (stereo unspecified), the Potency result was “inactive”.

In the case of `COc1ccc(-c2cn3c(n2)sc2cc(C(=O)Nc4ccccc4F)ccc23)cc1`, the Potency entry is “inactive”.

Consider `CCOc1cc(NS(=O)(=O)c2ccc(OC)cc2)c(OCC)cc1NC(C)=O`, for which the Potency entry is “inactive”.

`Cn1c(=O)[nH]c(=O)c2c1nc(NCCc1ccccc1)n2Cc1ccc(F)cc1`: the Potency entry was “inactive”.

In the case of `COc1ccc(/C=C/C(=O)c2cc(Br)ccc(=O)c2O)cc1`, the Potency is 15.8 µM (active).

Consider `CC(C)=C1C2CCC1C1C(=O)N(NC(=O)c3ccco3)C(=O)C21` (stereo unspecified), for which the Potency entry is “inactive”.

For the compound `CCc1ccc2ncc3c(-c4ccc(C)cc4)nn(CC(=O)NCc4ccccc4)c3c2c1`, the Potency result is “inactive”.

Take `CCCN(C(=O)Cn1cc(S(=O)(=O)N2CCN(c3ccccc3F)CC2)c2ccccc2c1=O)c1cccc(C)c1`: the Potency result is “inactive”.

Regarding `O=C(NN1C(=O)C2C3C=CC(C3)C2C1=O)c1ccco1` (stereo unspecified), the Potency entry is “inactive”.

`C=CCn1c(SCc2ccc(C(=O)NCCO)cc2)nc2ccccc2c1=O`: the Potency result was “inactive”.

Take `Cc1ccc(C)c(N2CCN(C(=O)Cc3c(C(=O)O)c(C)cn3C)CC2)c1`: the Potency result was “inactive”.

Take `CCOC(=O)c1ccc(N2C(=O)CC(Sc3nc(O)c(CC)c(=O)[nH]3)C2=O)cc1` (stereo unspecified): the Potency result was “inactive”.

For `Cc1ccc(C)c(OCC(=O)Nc2sc3c(c2C#N)CCCC3)c1C`, the Potency entry is “inactive”.

In the case of `Cc1cc(C)nc(N(C#N)CC(=O)Nc2ccccc2)n1`, the Potency result is “inactive”.

In the case of `NS(=O)(=O)c1ccc(NC(=S)NC(=O)c2cccnc2)cc1`, the Potency was 22.4 µM (active).

Turning to `COc1cccc(NC(=O)COC(=O)/C=C/c2ccco2)c1`, the Potency was 31.6 µM (active).

With `CC(C)c1ccc(S(=O)(=O)Nc2ccc(O)c(Sc3nc4ccccc4s3)c2)cc1`, the Potency result is “inactive”.

For `Cc1cccn2c(=O)c(C=O)c(Nc3ccc(S(N)(=O)=O)cc3)nc12`, the Potency result is “inactive”.

For `Fc1ccc(-c2nc(Nc3cccc(Cl)c3)nc3c2COc2ccccc2-3)cc1`, the Potency entry was “inactive”.

Consider `O=[N+]([O-])c1ccc(N=Cc2c(O)ccc3ccccc23)cc1`, for which the Potency was 22.4 µM (active).

`C=CCn1c(CNC(=O)c2ccco2)nnc1SCC(=O)c1ccc(OC)cc1`: the Potency result is “inactive”.

Take `CCOc1ccc(S(=O)(=O)Nc2ccc3oc4c(c3c2)CC(C)CC4)cc1` (stereo unspecified): the Potency result is “inactive”.

Turning to `Cc1cc(NC(=O)CCS(=O)(=O)c2ccc(F)cc2)no1`, the Potency was 17.8 µM (active).

With `CC(=O)c1ccc(N2CCN(C3C(=O)c4ccccc4N3C(C)=O)CC2)cc1` (stereo unspecified), the Potency entry is “inactive”.

`Cc1c(CNC(C)c2ccccc2)c(C(=O)O)c(C)n1Cc1c(F)cccc1Cl` (stereo unspecified): the Potency result is “inactive”.

For `COc1ccccc1CNS(=O)(=O)c1ccc(C)cc1`, the Potency result is “inactive”.

Take `CSc1ccc(NC(=O)Cn2nnnc2-c2ccccc2F)cc1`: the Potency entry is “inactive”.

As for `COCCn1c(SCC(=O)c2cc(C)ccc2C)nc2cc(C(=O)NC3CCCC3)ccc2c1=O`, the Potency entry was “inactive”.

Turning to `Cc1cccc(CSc2ccc(-c3cccs3)nn2)c1`, the Potency entry is “inactive”.

For `CC(=O)Nc1cccc(NC(=O)CSc2cn(CC(=O)N3CCCC3)c3ccccc23)c1`, the Potency entry is “inactive”.

Turning to `O=C(O)CCn1cc(C=C2C(=O)NC(=S)NC2=O)c(-c2cccc(Br)c2)n1`, the Potency was 31.6 µM (active).

Take `CCc1cccc(NC(=O)c2cc(-c3ccccc3)n[nH]2)c1`: the Potency entry is “inactive”.

`Cc1cccc(N2C(=O)CC(SC(N)=Nc3ccccc3)C2=O)c1` (stereo unspecified): the Potency entry was “inactive”.

For `COc1ccc(-c2onc(C)c2C)cc1S(=O)(=O)NCC1CCN(Cc2cccc(F)c2)CC1`, the Potency result was “inactive”.

For the compound `Cc1ccc(N2CCN(S(=O)(=O)c3ccc(F)cc3)CC2)c(C)c1`, the Potency entry was “inactive”.

With `Cc1ccc(CC2CC(=O)N(c3cc(C)ccc3C)C2=O)cc1` (stereo unspecified), the Potency entry was “inactive”.

As to `Cc1cccc(NC(=O)CSc2ncc(-c3ccccc3)[nH]2)c1C`, the Potency result is “inactive”.

On to `CCn1c(SCC(=O)Nc2cc(C)ccc2C)nnc1-c1cnccn1`, for which the Potency entry is “inactive”.

On to `Cc1c(C(=O)N2CCCC2)oc2c1-c1nn(CC(=O)NCc3ccc(OC(C)C)cc3)cc1CC2`, for which the Potency entry is “inactive”.

For the compound `COc1cc([N+](=O)[O-])ccc1NC(=O)COC(=O)CCOc1ccc(C)cc1`, the Potency is 35.5 µM (active).

Consider `CN(C(=O)COC(=O)c1cc(-c2ccco2)nc2ccccc12)C1CCS(=O)(=O)C1` (stereo unspecified), for which the Potency is 3.55 µM (active).

As for `O=C(NCc1ccco1)C1CCCN(S(=O)(=O)c2cnc[nH]2)C1` (stereo unspecified), the Potency result was “inactive”.

For `Cc1nc2ccccn2c(=O)c1NC(=O)c1cccs1`, the Potency result was “inactive”.

With `COc1ccc(OCC(=O)Nc2cccc(C(=O)OCc3cc(=O)n4nc(C)sc4n3)c2)cc1`, the Potency result was “inactive”.

Take `Cc1ccccc1CN1C[C@@H]2C[C@@H](c3cn(C)nc3-c3ccccc3)N3CCC[C@@]23C1=O`: the Potency is 7.94 µM (active).

For the compound `CC1CCN(C(=O)Cn2c(=O)n(-c3ccc(Cl)cc3)c(=O)c3c4c(sc32)CCC4)CC1`, the Potency entry was “inactive”.

Take `COc1ccc(C2CC(c3ccc(C)cc3)Nc3ncnn32)cc1` (stereo unspecified): the Potency result is “inactive”.

With `Cc1ccc(O)c(NC(=O)c2cc(-c3ccc(F)cc3)no2)c1`, the Potency entry is “inactive”.

For `CCOc1ccc(NC(=O)c2cnn(-c3ccccc3)c2-n2cccc2)cc1`, the Potency entry is “inactive”.

With `CCOC(=O)c1ccc(N2C(=O)c3[nH]nc(-c4ccccc4)c3C2c2ccc(C(C)C)cc2)cc1` (stereo unspecified), the Potency result was “inactive”.

For `Cc1ccccc1CN1C(=O)c2ccccc2Sc2ccc(C(=O)NCCCN3CCOCC3)cc21`, the Potency entry is “inactive”.

As to `COc1ccc(CC(=O)N2CC(=O)Nc3ccc(Br)cc3C2c2ccc(F)cc2)cc1OC` (stereo unspecified), the Potency result was “inactive”.

For the compound `Cc1ccc(Cl)cc1N1CCN(C(=O)c2cn(C)c3ccc(S(=O)(=O)N(C)C4CCCCC4)cc3c2=O)CC1`, the Potency result was “inactive”.

As to `CCCN1C(=O)C(O)(CC(=O)c2ccc(CC)cc2)c2cc(Br)ccc21` (stereo unspecified), the Potency entry is “inactive”.

Regarding `COc1ccc(NC(=O)c2cc3cc(C)ccc3n2C)cc1`, the Potency entry was “inactive”.

For the compound `CCCS(=O)(=O)c1ncc(Cl)c(C(=O)Nc2scc(-c3ccccc3)c2C(=O)OCC)n1`, the Potency is 2 µM (active).

`O=C(NCc1ccco1)c1nc2ncccn2n1`: the Potency result is “inactive”.

Consider `Cc1ccc(S(=O)(=O)N(CC(=O)Nc2ccc(Cl)cc2Cl)c2ccccc2C)cc1`, for which the Potency result was “inactive”.

With `O=C(OCC(=O)c1c[nH]c2ccccc12)c1cccc(O)c1`, the Potency entry was “inactive”.

As to `C=CCn1c(SCC(=O)NCCCO)nc2sc3c(c2c1=O)CCC3`, the Potency entry is “inactive”.

Consider `CCOC(=O)c1ccc(NC2=CC(c3ccc(OCC)cc3)N(c3ccc(C(=O)OCC)cc3)C2=O)cc1` (stereo unspecified), for which the Potency result is “inactive”.

Regarding `CCOC(=O)c1cc2c(=O)n3ccccc3nc2n(Cc2ccco2)c1=NC(=O)c1ccc(F)cc1`, the Potency result is “inactive”.

Regarding `COc1ccc(C(=O)OCC(=O)N2CC(=O)Nc3ccccc32)cc1Br`, the Potency entry was “inactive”.

For `CC(=O)N1c2ccc(S(=O)(=O)N3CCCCCC3)cc2CC1C(=O)NCc1ccccc1C` (stereo unspecified), the Potency entry was “inactive”.

For the compound `Cc1cc(C)c(NC(=O)Cn2c(SCC(=O)NCc3ccccc3)nc3ccccc32)c(C)c1`, the Potency result was “inactive”.

On to `CN(CC(=O)Nc1ccc(F)cc1)C(=O)c1ccc(-c2ccc(Cl)cc2)o1`, for which the Potency entry is “inactive”.

On to `Cc1ccccc1NC(=S)Nc1cccc([N+](=O)[O-])c1`, for which the Potency was 44.7 µM (active).

Regarding `O=C(CCn1c(=O)c2sccc2n(Cc2ccc(F)cc2)c1=O)NCc1ccc2c(c1)OCO2`, the Potency entry is “inactive”.

With `Cc1cnc(C(=O)Oc2cccc(Cl)c2Cl)cn1`, the Potency was 22.4 µM (active).

For the compound `C=CCNc1cnn(-c2ccc(C)cc2)c(=O)c1Cl`, the Potency entry is “inactive”.

Consider `Cc1cc(=O)n(CC(=O)Nc2cccc([N+](=O)[O-])c2)c(-n2nc(C)cc2C)n1`, for which the Potency entry is “inactive”.

For the compound `COc1ccc(-c2cc(C(F)(F)F)nc(S(C)(=O)=O)n2)cc1OC`, the Potency was 31.6 µM (active).

With `O=C(C1CCCO1)N1CCC(c2nc3ccccc3[nH]2)CC1` (stereo unspecified), the Potency result was “inactive”.

With `CC(C)c1ccc(NC(=O)Cn2nnc(C(=O)NCCc3ccccc3)c2N)cc1`, the Potency entry was “inactive”.

For `CC(C)CNC(=O)CC(c1ccccc1)c1c(O)ccc2ccccc12` (stereo unspecified), the Potency result is “inactive”.

Consider `Cc1ccc(OCC(=O)OCc2cc(=O)n3nc(C4CC4)sc3n2)cc1`, for which the Potency entry is “inactive”.

For `CCOc1ccccc1-n1c(SCC(=O)NCc2ccco2)nnc1-c1ccncc1`, the Potency was 44.7 µM (active).

On to `O=C(CSc1nc(-c2cccc(F)c2)[nH]c1-c1ccccc1)Nc1ccc2c(c1)OCO2`, for which the Potency result is “inactive”.

On to `COC(=O)c1cc2occc2n1Cc1nc(-c2ccc(C)cc2)oc1C`, for which the Potency result was “inactive”.

For `CCOc1ccc(OCC)c(NC(=O)c2c(C)nn(-c3ccccc3)c2-n2cccc2)c1`, the Potency result is “inactive”.

In the case of `Cc1ccc(-c2nn(-c3ccccc3)cc2CN(Cc2ccccc2)C(=O)CCC(=O)O)o1`, the Potency was 7.94 µM (active).

As for `COc1ccc(-c2c3c(=O)n(C)c(=O)n(C)c3cn2NC(C)=O)cc1`, the Potency result is “inactive”.
